Luc counter: Counterscreen for Luciferase (Kinase-Glo TM) Inhibition | Potency, µM (doses to about 38.3 µM), usual class: inhibitors | Kinase-Glo luciferase, ATP luminescence, 8 min | AID 1379, 2008 | Luciferin 4-monooxygenase (Photuris pensylvanica), Q27757 | 0.28% of 200,000 active; note: nearly all actives have a fitted effect of over 60% in size
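Inhibition of Kinase-Glo luciferase light generation was assessed at 10 uM ATP in pH 7.2 imidazole buffer, with luminescence measured after eight minutes at ambient temperature.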
NPC1 promoter act: qHTS Assay for NPC1 Promoter Activators | Potency, µM (series often up to 9.22 µM), hits mostly activators | 2.4% of 320,000 active | Huh7 NPC1 promoter luciferase reporter, 24 h; note: nearly all actives have a fitted effect of over 60% in size
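Huh7 cells stably carrying NPC1 promoter–luciferase, plated in Opti-MEM with 10% FBS for 2 h, were exposed to compound in DMSO for 24 h at 37 °C; luciferase reagent was added for 10 min and luminescence read.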
SMN2 splice up: qHTS Assay for Enhancers of SMN2 Splice Variant Expression; HEK293 SMN2-luciferase splicing reporter, luminescence, 30-36 h; Potency, µM (highest dose often 46.1 µM), usual class: activators; 2.8% of 210,000 active; note: nearly all actives have a fitted effect of over 55% in size
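HEK293 cells carry an SMN2 […]–luciferase reporter in which exon 7 inclusion puts luciferase in frame. Cells were plated 10-12 h before compound addition, then incubated 30-36 h at 37C. ONE-Glo luminescence was read; sodium butyrate at 4.5 mM final served as control.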
Rab9 promoter act: qHTS Assay for Rab9 Promoter Activators. Huh7 Rab9 promoter-luciferase reporter, luminescence, 24 h. Potency, µM (doses to about 9.22 µM), actives largely listed as activators. 2.8% of 320,000 active. AID 485297, 2010; note: nearly all actives have a fitted effect of over 60% in size
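Cells were plated at 1500 per well in reduced-serum medium with 10% FBS and left 2 h. Compound in DMSO was then added for 24 h at 37 °C. Reporter signal was read by luminescence after 10 min with luciferase detection reagent.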
FLuc modulator: qHTS profiling assay for firefly luciferase inhibitor/activator using purifed enzyme and Km concentrations of substrates (counterscreen for miR-21 project); purified FLuc, Km substrates, luminescence inhibition; Potency, µM (series often up to 57.5 µM), usual class: inhibitors; 6.9% of 360,000 active; AID 588342, 2011; note: nearly all actives have a fitted effect of over 55% in size
Target sequence (P08659 whole entry, looked up): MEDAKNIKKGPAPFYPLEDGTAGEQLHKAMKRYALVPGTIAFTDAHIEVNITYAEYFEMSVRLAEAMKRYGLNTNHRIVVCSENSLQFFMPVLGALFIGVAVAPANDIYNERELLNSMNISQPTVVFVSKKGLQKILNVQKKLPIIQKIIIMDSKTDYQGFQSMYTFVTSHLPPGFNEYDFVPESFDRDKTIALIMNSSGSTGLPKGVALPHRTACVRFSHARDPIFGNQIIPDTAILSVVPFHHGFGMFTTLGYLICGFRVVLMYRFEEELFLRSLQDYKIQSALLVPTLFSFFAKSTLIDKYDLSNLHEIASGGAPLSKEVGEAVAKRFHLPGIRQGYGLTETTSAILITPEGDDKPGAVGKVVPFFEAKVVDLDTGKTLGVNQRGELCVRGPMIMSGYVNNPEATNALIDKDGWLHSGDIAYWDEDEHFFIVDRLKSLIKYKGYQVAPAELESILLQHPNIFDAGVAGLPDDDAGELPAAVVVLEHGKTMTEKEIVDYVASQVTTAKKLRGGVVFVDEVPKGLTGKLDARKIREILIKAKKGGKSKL
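Purified P. pyralis luciferase (10nM final) with 10uM D-luciferin and 10uM ATP (Km levels) in 50mM Tris acetate pH 7.5, 10mM Mg acetate, 0.01% Tween-20, 0.05% BSA; qHTS 6-point titration, ~60 µM downward; luminescence read.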
ELG1 genotox: qHTS screen for small molecules that induce genotoxicity in human embryonic kidney (HEK293T) cells expressing luciferase-tagged ELG1; HEK293T ELG1-luciferase reporter, luminescence, 16 h; Potency, µM (doses to about 46 µM), most hits filed as activators; 1.3% of 330,000 active; note: nearly all actives have a fitted effect of over 60% in size
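Step 1: seed 2,000 HEK293T ELG1-luciferase cells per well. Step 2: add compound or DMSO, incubate 16 hr at 37 °C. Step 3: ONE-Glo, 30 min at room temperature, read luminescence.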
A number is an active result; - = inactive; ? = inconclusive; . = not tested or not shown; [ ] = dose if it differs, or a comment. Shown are actives, neighbours in structure and some others; about 7.5% of the full set was active somewhere. Calls come from the whole dose curve; as a rule, active = well fitted curve in the direction sought with a large enough effect; inconclusive = small, poorly fitted or top-dose-only effect, or another doubt; inactive = no such curve, though single readings can be large; an effect the other way counts as inactive or inconclusive.

SMILES | Luc counter | NPC1 promoter act | SMN2 splice up | Rab9 promoter act | FLuc modulator | ELG1 genotox
CC(=O)NC1=C(Nc2ccc(N(C)C)cc2)C(=O)c2ccccc2C1=O | . | - | . | ? | 12µM | -
O=C1CC(N2CCN(c3nc4ccccc4s3)CC2)C(=O)N1c1ccc(F)cc1 (stereo not given) | - | - | - | - | - | -
COC(=O)c1scc(-c2ccc(C)cc2)c1S(=O)(=O)N1CCN(c2ccc(C(C)=O)cc2)CC1 | . | . | . | . | - | .
CCOC(=O)c1cccc(NC(=O)C2Cc3ccccc3N2C(=O)c2ccccc2)c1 (stereo not given) | . | . | . | . | - | .
CC(C)c1ccc(/C=N/NC(=O)C2CCCC2)cc1 | . | 2µM | . | 2.5µM | 12µM | 5.8µM
COc1ccccc1C1(O)C(=O)Nc2ccc(C)cc21 (stereo not given) | . | - | . | -[1.84 µM] | - | -
CCCc1nnc(NC(=O)CCC(=O)Nc2ccc(Cl)cc2)s1 | . | - | . | - | - | ?
Cc1c(C(=O)Nc2cccc(C(F)(F)F)c2)oc2ccc(S(=O)(=O)N3CCOCC3)cc12 | - | - | - | - | - | -
CCCOc1ccc(/C=C/C(=O)N2CCN(c3ccccn3)CC2)cc1 | - | - | - | - | ? | -
O=C(O)c1ccc(N/N=C/c2ccc(-c3cc(Cl)ccc3Cl)o2)cc1 | . | ? | . | ? | 9.5µM | ?
CCN(CC)CCNC(=O)c1ccc(NC(=O)c2cn(-c3ccccc3)nc2-c2cccs2)cc1 | - | - | - | - | 8.5µM | -
Cc1cccc(/C=N/NC(=O)C[n+]2ccccc2)c1 | . | - | . | - | - | -
O=C(NCCSc1ccc(Cl)cc1)c1ccc(CN2CCOCC2)cc1 | - | - | . | - | - | -
Cc1cc(C(=O)COC(=O)c2ccccc2NCCO)c(C)n1CC1CCCO1 (stereo not given) | . | ? | . | ? | 1.5µM | ?
O=C(O)c1cccc(NC(=O)c2ccccc2NC(=O)c2ccccc2F)c1 | . | - | . | - | 10.7µM | -
COc1ccc(C(=O)N/N=C/C(=O)c2ccccc2)cc1 | . | 2.5µM | . | ? | 1.5µM | 10µM
Nc1nc2ccccc2n1/N=C/c1ccc2c(c1)OCO2 | . | 2µM | . | 4µM | 11µM | ?
CC(C)c1cc(C(=O)NCCc2ccccc2)no1 | - | 3.2µM | . | 2.2µM | 17µM | ?
Cc1ccc(NC(=O)C2CCCN(c3ncccn3)C2)cc1C (stereo not given) | . | ? | . | ? | 17µM | ?
O=C(/C=C/c1ccccc1)N1CCOCC1 | . | - | . | ? | ? | -
COC(=O)c1ccc(C(=O)N(CCN(C)C)c2nc3c(Cl)cccc3s2)cc1 | - | - | - | - | - | -
CCS(=O)(=O)c1ccc2oc(Nc3ccccc3Cl)nc2c1 | . | 1.6µM | . | 0.63µM | 9.5µM | 5.2µM
CCOC(=O)c1c(/N=C/N(C)C)sc(/C=N/Nc2ccccc2)c1-c1ccccc1 | - | - | - | - | - | -
CN(C(=O)COC(=O)c1ccccc1Cc1ccccc1)C1CCS(=O)(=O)C1 (stereo not given) | . | - | . | - | - | -
N#C/C(=C(/O)c1ccc(-c2cccc([N+](=O)[O-])c2)o1)c1nc2ccccc2s1 | - | - | - | - | 3µM | -
SMILES | Luc counter | NPC1 promoter act | SMN2 splice up | Rab9 promoter act | FLuc modulator | ELG1 genotox
CC(C)(C)NS(=O)(=O)c1ccc2nc(NC(=O)c3ccc(N4C(=O)CCC4=O)cc3)sc2c1 | - | - | - | - | - | -
c1ccc(SCc2nc3ccccc3[nH]2)nc1 | - | ? | - | ? | 21µM | ?
CC(C)(C)OC(=O)N/N=C\C=C\c1ccc2c(c1)OCO2 | - | 4µM | -[1.84 µM] | 1.6µM | 7.6µM | ?
Cc1c2cnn(-c3ccccc3)c(=O)c2c(C)n1CCCC(=O)Nc1cccc(F)c1 | . | . | - | . | - | .
COc1ccccc1N1CCN(c2cc(N3CCCC3)nc(C)n2)CC1 | - | - | - | - | - | -
CCOC(=O)/C(C#N)=C\c1cc(C)n(-c2ccccc2)c1C | - | 1.6µM | - | 1.8µM | 0.43µM | ?
Cc1nc(N)sc1N=Nc1ccc(Br)cc1 | - | 2.2µM | ? | 1.3µM | 4.3µM | ?
O=C(CSc1ccc(F)cc1)Nc1ccc(C2SCCS2)cc1 | . | ? | . | ? | 11µM | ?
Cc1c(NC(=S)N/C(=N/S(=O)(=O)c2ccc(Cl)cc2)c2ccccc2)c(=O)n(-c2ccccc2)n1C | . | - | . | - | - | -
Cc1ccn2cc(-c3cccc(NC(=O)CCC(=O)O)c3)nc2c1 | . | - | . | - | 0.85µM | -
Cc1cc(C)c(C)c(S(=O)(=O)NCc2ccc(C(=O)N3CCN(C)CC3)cc2)c1C | . | - | . | - | - | -
